# Experimental data reported in ChEMBL document CHEMBL1961873, “Compounds: GSK PKIS; Assays: Nanosyn kinase panel” (2012).
# Experiments:
# [1] = molecular target: Ribosomal protein S6 kinase alpha-6 (Homo sapiens) (UniProt Q9UK32); conditions: at 1 µM;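 further: each value is a mean inhibition of RSK4 from a GSK PKIS panel screen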
# [2] = molecular target: T1, Serine/threonine-protein kinase Sgk1 (Homo sapiens) (UniProt O00141); conditions: at 0.1 µM
# T1 sequence (whole entry): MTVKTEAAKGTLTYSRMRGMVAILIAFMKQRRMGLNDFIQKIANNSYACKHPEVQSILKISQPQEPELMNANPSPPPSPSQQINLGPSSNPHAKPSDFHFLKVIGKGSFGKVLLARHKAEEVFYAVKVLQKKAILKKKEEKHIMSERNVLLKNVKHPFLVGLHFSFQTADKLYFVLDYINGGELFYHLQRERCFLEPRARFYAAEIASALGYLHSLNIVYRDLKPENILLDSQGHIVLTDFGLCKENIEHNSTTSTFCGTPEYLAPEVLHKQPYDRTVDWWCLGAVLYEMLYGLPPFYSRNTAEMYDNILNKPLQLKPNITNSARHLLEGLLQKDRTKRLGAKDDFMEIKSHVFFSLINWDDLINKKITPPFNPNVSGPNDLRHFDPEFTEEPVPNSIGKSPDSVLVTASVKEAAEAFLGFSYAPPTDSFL
# [3] = molecular target: T1, Serine/threonine-protein kinase Sgk1 (Homo sapiens); conditions: at 1 µM
# [4] = molecular target: T2, Serine/threonine-protein kinase Sgk2 (Homo sapiens) (UniProt Q9HBY8); conditions: at 0.1 µM
# T2 sequence (whole entry): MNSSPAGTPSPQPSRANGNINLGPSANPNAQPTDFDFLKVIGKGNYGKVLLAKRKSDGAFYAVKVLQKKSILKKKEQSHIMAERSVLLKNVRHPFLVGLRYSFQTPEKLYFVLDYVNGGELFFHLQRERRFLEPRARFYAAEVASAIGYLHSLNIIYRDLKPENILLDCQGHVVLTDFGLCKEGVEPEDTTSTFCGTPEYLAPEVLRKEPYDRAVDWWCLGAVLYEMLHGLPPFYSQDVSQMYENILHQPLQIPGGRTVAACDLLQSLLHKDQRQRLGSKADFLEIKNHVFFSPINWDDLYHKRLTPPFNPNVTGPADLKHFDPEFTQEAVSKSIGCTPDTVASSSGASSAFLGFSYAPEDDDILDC
# [5] = molecular target: T2, Serine/threonine-protein kinase Sgk2 (Homo sapiens); conditions: at 1 µM
# [6] = molecular target: T3, Serine/threonine-protein kinase Sgk3 (Homo sapiens) (UniProt Q96BR1); conditions: at 0.1 µM
# T3 sequence (whole entry): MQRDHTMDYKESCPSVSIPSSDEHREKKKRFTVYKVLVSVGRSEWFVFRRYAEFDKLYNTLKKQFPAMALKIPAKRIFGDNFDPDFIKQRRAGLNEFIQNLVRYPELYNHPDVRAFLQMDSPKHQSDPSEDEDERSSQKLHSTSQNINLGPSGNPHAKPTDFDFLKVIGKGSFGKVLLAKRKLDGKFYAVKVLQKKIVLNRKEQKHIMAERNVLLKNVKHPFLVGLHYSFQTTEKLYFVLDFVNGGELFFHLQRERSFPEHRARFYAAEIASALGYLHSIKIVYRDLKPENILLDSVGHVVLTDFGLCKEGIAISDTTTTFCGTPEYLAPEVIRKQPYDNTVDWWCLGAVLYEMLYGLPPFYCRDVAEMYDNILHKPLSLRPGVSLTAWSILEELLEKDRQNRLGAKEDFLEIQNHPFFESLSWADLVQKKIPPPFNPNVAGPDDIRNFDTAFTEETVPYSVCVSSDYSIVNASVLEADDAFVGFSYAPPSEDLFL
# [7] = molecular target: T3, Serine/threonine-protein kinase Sgk3 (Homo sapiens); conditions: at 1 µM
# [8] = molecular target: 5'-AMP-activated protein kinase catalytic subunit alpha-1 (Homo sapiens) (UniProt Q13131); conditions: at 0.1 µM
# Sequence of 5'-AMP-activated protein kinase catalytic subunit alpha-1 (Homo sapiens) (Q13131 whole entry, looked up): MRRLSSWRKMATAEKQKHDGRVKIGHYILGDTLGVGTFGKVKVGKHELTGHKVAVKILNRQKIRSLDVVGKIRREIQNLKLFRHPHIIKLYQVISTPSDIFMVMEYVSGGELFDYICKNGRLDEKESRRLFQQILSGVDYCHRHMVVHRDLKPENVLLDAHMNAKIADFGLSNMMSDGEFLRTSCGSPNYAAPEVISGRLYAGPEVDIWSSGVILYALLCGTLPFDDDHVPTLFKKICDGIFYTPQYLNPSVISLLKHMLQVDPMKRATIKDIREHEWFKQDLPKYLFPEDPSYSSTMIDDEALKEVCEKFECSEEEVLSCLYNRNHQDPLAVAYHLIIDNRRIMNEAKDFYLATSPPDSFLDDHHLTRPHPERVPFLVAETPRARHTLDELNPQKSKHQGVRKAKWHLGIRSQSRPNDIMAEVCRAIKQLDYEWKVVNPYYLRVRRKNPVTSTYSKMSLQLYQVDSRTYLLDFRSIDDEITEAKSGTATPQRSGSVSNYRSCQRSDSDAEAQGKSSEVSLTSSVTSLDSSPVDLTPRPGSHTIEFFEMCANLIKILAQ
# [9] = molecular target: 5'-AMP-activated protein kinase catalytic subunit alpha-1 (Homo sapiens) (UniProt Q13131); conditions: at 1 µM
# [10] = molecular target: 5'-AMP-activated protein kinase catalytic subunit alpha-2 (Homo sapiens) (UniProt P54646); conditions: at 0.1 µM
# Sequence of 5'-AMP-activated protein kinase catalytic subunit alpha-2 (Homo sapiens) (P54646 whole entry, looked up): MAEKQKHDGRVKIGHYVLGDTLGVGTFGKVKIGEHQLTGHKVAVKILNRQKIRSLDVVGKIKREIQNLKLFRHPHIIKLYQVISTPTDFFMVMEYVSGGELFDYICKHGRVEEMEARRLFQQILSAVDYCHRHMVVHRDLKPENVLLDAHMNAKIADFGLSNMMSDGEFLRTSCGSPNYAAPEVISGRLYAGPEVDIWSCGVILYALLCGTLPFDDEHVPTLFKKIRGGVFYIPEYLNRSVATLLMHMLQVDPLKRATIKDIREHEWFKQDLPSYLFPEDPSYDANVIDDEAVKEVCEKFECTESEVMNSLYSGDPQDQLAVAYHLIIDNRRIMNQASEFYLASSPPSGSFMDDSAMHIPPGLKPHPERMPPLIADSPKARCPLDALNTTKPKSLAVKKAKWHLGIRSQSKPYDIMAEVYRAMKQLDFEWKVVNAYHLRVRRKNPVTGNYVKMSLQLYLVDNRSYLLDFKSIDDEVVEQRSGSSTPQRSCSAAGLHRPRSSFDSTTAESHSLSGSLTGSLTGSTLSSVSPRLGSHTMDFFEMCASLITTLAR
# [11] = molecular target: 5'-AMP-activated protein kinase catalytic subunit alpha-2 (Homo sapiens) (UniProt P54646); conditions: at 1 µM
# [12] = molecular target: T4, NUAK family SNF1-like kinase 1 (Homo sapiens) (UniProt O60285); conditions: at 0.1 µM
# T4 sequence (whole entry): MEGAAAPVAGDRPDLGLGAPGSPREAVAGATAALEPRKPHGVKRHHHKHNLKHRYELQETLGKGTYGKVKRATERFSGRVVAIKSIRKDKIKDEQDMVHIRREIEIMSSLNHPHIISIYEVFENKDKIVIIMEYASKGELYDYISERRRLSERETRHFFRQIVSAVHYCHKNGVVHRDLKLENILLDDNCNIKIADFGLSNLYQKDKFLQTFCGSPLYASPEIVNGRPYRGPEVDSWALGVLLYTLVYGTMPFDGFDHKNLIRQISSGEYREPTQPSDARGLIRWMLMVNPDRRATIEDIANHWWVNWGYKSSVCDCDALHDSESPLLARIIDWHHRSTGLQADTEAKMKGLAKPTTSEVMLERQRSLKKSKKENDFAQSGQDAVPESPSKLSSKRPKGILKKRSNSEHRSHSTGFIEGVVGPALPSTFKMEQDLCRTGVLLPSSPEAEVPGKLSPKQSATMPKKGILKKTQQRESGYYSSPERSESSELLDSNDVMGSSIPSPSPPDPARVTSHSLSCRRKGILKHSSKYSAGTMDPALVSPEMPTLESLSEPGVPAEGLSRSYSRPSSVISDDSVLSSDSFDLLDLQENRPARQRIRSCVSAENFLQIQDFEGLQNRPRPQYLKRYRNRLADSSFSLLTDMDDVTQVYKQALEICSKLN
# [13] = molecular target: T4, NUAK family SNF1-like kinase 1 (Homo sapiens); conditions: at 1 µM
# [14] = molecular target: T5, Serine/threonine-protein kinase BRSK1 (Homo sapiens) (UniProt Q8TDC3); conditions: at 0.1 µM
# T5 sequence (whole entry): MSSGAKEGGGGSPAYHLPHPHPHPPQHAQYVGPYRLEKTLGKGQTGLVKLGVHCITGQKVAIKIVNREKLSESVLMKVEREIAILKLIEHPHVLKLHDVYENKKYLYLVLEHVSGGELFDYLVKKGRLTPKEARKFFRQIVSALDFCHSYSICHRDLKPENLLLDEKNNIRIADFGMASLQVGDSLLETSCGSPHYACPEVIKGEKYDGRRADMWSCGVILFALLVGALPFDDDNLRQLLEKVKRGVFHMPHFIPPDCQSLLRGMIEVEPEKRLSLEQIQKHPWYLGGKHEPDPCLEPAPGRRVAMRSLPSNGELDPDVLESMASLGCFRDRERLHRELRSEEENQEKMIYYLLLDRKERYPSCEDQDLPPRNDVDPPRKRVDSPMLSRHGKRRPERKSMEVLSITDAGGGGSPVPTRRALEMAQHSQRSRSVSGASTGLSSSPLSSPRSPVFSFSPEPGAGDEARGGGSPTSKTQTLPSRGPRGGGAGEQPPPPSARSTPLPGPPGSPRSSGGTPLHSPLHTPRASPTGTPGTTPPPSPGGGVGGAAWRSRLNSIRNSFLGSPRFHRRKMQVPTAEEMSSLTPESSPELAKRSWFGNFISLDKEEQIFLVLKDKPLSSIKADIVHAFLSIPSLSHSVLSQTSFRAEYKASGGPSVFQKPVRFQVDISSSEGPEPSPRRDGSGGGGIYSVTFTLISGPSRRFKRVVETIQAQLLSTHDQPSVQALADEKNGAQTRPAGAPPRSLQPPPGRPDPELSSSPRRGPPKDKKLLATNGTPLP
# [15] = molecular target: T5, Serine/threonine-protein kinase BRSK1 (Homo sapiens); conditions: at 1 µM
# [16] = molecular target: T6, Serine/threonine-protein kinase BRSK2 (Homo sapiens) (UniProt Q8IWQ3); conditions: at 0.1 µM
# T6 sequence (whole entry): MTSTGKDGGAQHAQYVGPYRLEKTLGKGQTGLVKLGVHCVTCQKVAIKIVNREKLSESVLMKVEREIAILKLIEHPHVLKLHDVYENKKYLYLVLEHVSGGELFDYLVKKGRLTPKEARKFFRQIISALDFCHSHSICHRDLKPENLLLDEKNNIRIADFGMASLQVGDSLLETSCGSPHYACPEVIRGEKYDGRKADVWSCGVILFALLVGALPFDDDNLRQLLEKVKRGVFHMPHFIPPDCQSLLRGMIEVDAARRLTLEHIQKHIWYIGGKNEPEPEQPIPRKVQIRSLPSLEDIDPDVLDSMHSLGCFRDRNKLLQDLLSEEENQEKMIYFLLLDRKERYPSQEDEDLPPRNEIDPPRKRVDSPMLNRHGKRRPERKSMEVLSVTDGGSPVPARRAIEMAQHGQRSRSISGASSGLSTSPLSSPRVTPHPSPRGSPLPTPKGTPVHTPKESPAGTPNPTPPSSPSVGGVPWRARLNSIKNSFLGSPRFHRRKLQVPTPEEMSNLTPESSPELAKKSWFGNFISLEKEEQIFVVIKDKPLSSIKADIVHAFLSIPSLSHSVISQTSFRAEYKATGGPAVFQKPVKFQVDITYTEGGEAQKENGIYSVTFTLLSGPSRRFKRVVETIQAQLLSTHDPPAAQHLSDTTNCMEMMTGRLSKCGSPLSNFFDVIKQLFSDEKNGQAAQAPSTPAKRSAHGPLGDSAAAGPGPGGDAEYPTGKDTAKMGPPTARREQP
# [17] = molecular target: T6, Serine/threonine-protein kinase BRSK2 (Homo sapiens); conditions: at 1 µM
# [18] = molecular target: Calcium/calmodulin-dependent protein kinase type 1D (Homo sapiens) (UniProt Q8IU85); conditions: at 0.1 µM
# Sequence of Calcium/calmodulin-dependent protein kinase type 1D (Homo sapiens) (Q8IU85 whole entry, looked up): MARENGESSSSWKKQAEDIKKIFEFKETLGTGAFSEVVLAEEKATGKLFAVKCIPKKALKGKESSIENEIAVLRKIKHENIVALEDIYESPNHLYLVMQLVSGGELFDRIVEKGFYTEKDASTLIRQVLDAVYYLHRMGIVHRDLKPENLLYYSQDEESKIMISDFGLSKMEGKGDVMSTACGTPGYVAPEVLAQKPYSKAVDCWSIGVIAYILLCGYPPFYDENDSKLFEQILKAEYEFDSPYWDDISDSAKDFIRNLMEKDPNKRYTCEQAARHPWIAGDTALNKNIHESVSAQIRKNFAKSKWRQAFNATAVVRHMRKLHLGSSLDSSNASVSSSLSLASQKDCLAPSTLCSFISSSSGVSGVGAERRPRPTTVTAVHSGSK
# [19] = molecular target: Calcium/calmodulin-dependent protein kinase type 1D (Homo sapiens) (UniProt Q8IU85); conditions: at 1 µM
# [20] = molecular target: Calcium/calmodulin-dependent protein kinase type II subunit alpha (Homo sapiens) (UniProt Q9UQM7); conditions: at 0.1 µM;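 further: reported values are averages (mean inhibition of CAMK2A)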
# Sequence of Calcium/calmodulin-dependent protein kinase type II subunit alpha (Homo sapiens) (Q9UQM7 whole entry): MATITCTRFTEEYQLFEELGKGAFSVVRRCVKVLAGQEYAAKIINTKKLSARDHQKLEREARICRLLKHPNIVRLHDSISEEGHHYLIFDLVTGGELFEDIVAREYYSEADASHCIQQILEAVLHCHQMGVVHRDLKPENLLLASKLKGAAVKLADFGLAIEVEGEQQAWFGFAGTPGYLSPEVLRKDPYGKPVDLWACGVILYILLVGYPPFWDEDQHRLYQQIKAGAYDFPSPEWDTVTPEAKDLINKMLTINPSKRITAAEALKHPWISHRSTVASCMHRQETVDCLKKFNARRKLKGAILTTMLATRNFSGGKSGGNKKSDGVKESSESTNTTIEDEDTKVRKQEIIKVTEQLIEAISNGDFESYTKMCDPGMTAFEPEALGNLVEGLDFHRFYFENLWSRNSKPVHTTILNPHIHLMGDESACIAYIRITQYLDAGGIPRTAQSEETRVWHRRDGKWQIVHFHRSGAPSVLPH
# Sequence of Ribosomal protein S6 kinase alpha-6 (Homo sapiens) (Q9UK32 whole entry): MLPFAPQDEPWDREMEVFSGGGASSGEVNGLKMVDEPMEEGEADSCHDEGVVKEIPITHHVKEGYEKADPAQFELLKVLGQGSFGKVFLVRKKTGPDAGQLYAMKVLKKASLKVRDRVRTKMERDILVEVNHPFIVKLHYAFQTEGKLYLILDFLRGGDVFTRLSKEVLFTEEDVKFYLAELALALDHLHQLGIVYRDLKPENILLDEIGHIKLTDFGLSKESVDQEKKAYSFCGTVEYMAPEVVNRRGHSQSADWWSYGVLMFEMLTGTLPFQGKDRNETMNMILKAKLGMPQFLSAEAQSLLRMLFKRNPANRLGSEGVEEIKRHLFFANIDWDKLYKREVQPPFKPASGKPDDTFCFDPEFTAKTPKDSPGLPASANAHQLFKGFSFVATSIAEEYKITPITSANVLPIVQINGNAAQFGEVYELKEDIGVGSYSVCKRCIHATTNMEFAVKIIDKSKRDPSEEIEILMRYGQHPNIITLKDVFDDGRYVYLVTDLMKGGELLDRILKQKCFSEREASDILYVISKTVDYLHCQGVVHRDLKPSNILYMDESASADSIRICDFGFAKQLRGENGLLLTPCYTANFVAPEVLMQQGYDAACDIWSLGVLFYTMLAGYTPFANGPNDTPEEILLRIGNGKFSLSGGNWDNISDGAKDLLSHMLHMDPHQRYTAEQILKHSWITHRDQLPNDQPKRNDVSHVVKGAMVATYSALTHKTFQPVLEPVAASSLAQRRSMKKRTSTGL
Structure (SMILES),inhibition [1],inhibition [2],inhibition [3],inhibition [4],inhibition [5],inhibition [6],inhibition [7],inhibition [8],inhibition [9],inhibition [10],inhibition [11],inhibition [12],inhibition [13],inhibition [14],inhibition [15],inhibition [16],inhibition [17],inhibition [18],inhibition [19],inhibition [20]
O=C(O[C@H]1CN[C@H](C#Cc2cc3ncnc(Nc4ccc(OCc5cccc(F)c5)c(Cl)c4)c3s2)C1)N1CCOCC1,1.82%,3.69%,4.68%,6.81%,6.86%,7.16%,6.57%,4.66%,4.92%,4.18%,2.14%,0.4%,0.97%,-0.35%,1.81%,2.06%,3.32%,-0.02%,-0.12%,2.9%
O=C1Nc2ccccc2/C1=C1\CCc2cc(O)ccc21,37.6%,6.47%,19.2%,2.24%,10.2%,2.61%,5.81%,5.27%,13.4%,5.22%,14.3%,16.2%,60.8%,3.95%,16.9%,5.82%,20.1%,1.02%,3.43%,3.85%
c1ccc(-c2n[nH]cc2-c2ccnc(-c3ccc(OCCn4ccnc4)cc3)c2)nc1,1.74%,0.97%,2.43%,0.56%,0.22%,0.55%,2.01%,0.79%,3.29%,2.92%,1.29%,-0.74%,7.14%,0.8%,1.98%,0.62%,4.44%,-0.08%,0.91%,-3.32%
CC1(C)CC(n2cnc(-c3ccc(F)cc3)c2-c2ccnc(N)n2)CC(C)(C)N1,0.95%,1.68%,5.28%,-3.17%,-3.03%,1.34%,1.32%,0.3%,1.1%,3.69%,0.53%,0.87%,1.37%,1.5%,4.7%,1.41%,5.87%,-0.53%,2.41%,-2.87%
COc1ccccc1-c1cc(/C=C2\C(=O)Nc3ncc(Br)cc32)cc(Br)c1O,2.05%,4.47%,5.53%,3.23%,2.58%,4.46%,0.16%,4.85%,9.85%,5.58%,7.88%,4.1%,6.09%,4.73%,5.82%,5.97%,4.72%,0.1%,1.73%,4.16%
CS(=O)(=O)Nc1ccc(-c2cc(-c3ccccc3)cc(C(N)=O)c2N)cc1,0.06%,0.87%,2.29%,9.08%,0.51%,0.13%,2.54%,0.7%,1.42%,5.24%,1.49%,-2.25%,1.62%,-0.36%,-0.05%,0.92%,2.21%,-0.99%,-0.47%,-1.51%
CNC(=O)c1cncc(/C=C/c2ccccc2C)c1,0.63%,3.1%,5.48%,2.67%,0.66%,1.58%,4.02%,3.16%,7.91%,2.05%,6.66%,2.2%,9.32%,2.32%,15%,3.54%,17.4%,-0.17%,-0.91%,4.14%
CN1CCC(n2cnc(-c3ccc(F)cc3)c2-c2ccnc(NCCO)n2)CC1,1.96%,3.61%,6.71%,0.04%,5.93%,5.14%,3.95%,2.98%,6.22%,1.25%,3.88%,1.51%,0.83%,1.04%,3.71%,2.24%,6.29%,-1.1%,-1.38%,8.05%
NS(=O)(=O)c1ccc(N/N=C2\C(=O)Nc3ccc(C(=O)NCc4ccncc4)cc32)cc1,11.3%,3.41%,12.9%,0.65%,8.08%,4.07%,8.33%,41.7%,75.5%,5.3%,34.9%,18.9%,59.5%,6.67%,39.7%,17.2%,55.8%,-0.48%,-0.33%,2.84%
CNC(=O)c1ncccc1Nc1nc(Nc2cc3c(cc2OC)CCCN3C(=O)CN(C)C)nc2[nH]ccc12,19.7%,2.04%,2.57%,0.57%,1.29%,4.05%,4.49%,5.47%,6.88%,3.31%,8.1%,5.36%,8.33%,3.14%,4.58%,3.37%,4.64%,1.94%,12.9%,4.09%
NC(=O)c1ccc2c(-c3ccnc(NCCCO)n3)c(-c3ccc(F)cc3)nn2c1,2.84%,2.62%,2.32%,4.31%,1.91%,2.16%,1.28%,2.28%,7.4%,3.45%,4.65%,2.9%,4.34%,2.91%,4.68%,2.27%,3.75%,-0.23%,1.6%,3.83%
CCS(=O)(=O)c1ccc(OC)c(Nc2ncc(-c3cccc(C(C)=O)c3)o2)c1,2.13%,0.32%,5.11%,2.27%,3.41%,1.59%,2.93%,2.21%,4.72%,-0.37%,3.65%,2.25%,4.46%,-0.38%,3.68%,1.58%,4.09%,0.3%,-0.69%,2.75%
